Test results: the supplement of paper PMC4466140

Assays:
Assay in all cases: SPOT peptide array binding signal intensity (averaged, normalized) (arbitrary units (background-subtracted, floor 0; scale differs between SH3 domains)); higher = stronger binding of the SH3 domain to the peptide
[1] = target: CaNbp2
In short: (§1)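 E. coli BL21(DE3) was used to express GST-fused SH3 domains from four yeast species, which were then purified on glutathione Sepharose. These were incubated at 10 μg/ml in TBS-based blocking buffer overnight at 4°C on cellulose membranes carrying synthetic 15-mer peptides, in which cysteines were replaced by serines. Binding signal is the replicate average of normalized, background-subtracted spot intensity, in arbitrary units that differ between domains.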

[2] = target: CaRvs167
In short: as §1

[3] = target: CaRvs167-3
In short: as §1

[4] = target: CaSho1
In short: as §1

[5] = target: CaSla1-D1-D2
In short: as §1

[6] = target: CaSla1-D3
In short: as §1

[7] = target: ScAbp1
In short: as §1

[8] = target: ScBbc1
In short: as §1

[9] = target: ScBem1-D1
In short: as §1

[10] = target: ScBzz1-D1
In short: as §1

[11] = target: ScBzz1-D2
In short: as §1

[12] = target: ScCyk3
In short: as §1

[13] = target: ScFus1
In short: as §1

[14] = target: ScHof1
In short: as §1

[15] = target: ScHse1
In short: as §1

[16] = target: ScLsb1
In short: as §1

[17] = target: ScLsb2
In short: as §1

[18] = target: ScLsb3
In short: as §1

[19] = target: ScLsb4
In short: as §1

[20] = target: ScMyo3
In short: as §1

[21] = target: ScMyo5
In short: as §1

[22] = target: ScNbp2
In short: as §1

[23] = target: ScPex13
In short: as §1

[24] = target: ScRvs167
In short: as §1

[25] = target: ScSho1
In short: as §1

[26] = target: ScSla1-D1-D2
In short: as §1

[27] = target: ScSla1-D3
In short: as §1

[28] = target: SpAbp1-D1
In short: as §1

[29] = target: SpBbc1
In short: as §1

[30] = target: SpBzz1-D1
In short: as §1

[31] = target: SpBzz1-D2
In short: as §1

[32] = target: SpCyk3
In short: as §1

[33] = target: SpHof1
In short: as §1

[34] = target: SpHof1-2
In short: as §1

[35] = target: SpHof1-3
In short: as §1

[36] = target: SpHse1
In short: as §1

[37] = target: SpLsb1
In short: as §1

[38] = target: SpLsb4
In short: as §1

[39] = target: SpMyo1
In short: as §1

[40] = target: SpNbp2
In short: as §1

[41] = target: SpPex13
In short: as §1

[42] = target: SpRvs167
In short: as §1

[43] = target: SpSla1-D1-D2
In short: as §1

[44] = target: SpSla1-D3
In short: as §1

B1: unnamed (peptide)
chain: RFKRHRLEFPFNESE
- SPOT peptide array binding signal intensity [1]: 342
- SPOT peptide array binding signal intensity [2]: 25.7
- SPOT peptide array binding signal intensity [3]: 211
- SPOT peptide array binding signal intensity [4]: 939
- SPOT peptide array binding signal intensity [5]: 7
- SPOT peptide array binding signal intensity [6]: 4
- SPOT peptide array binding signal intensity [7]: 236
- SPOT peptide array binding signal intensity [8]: 11.5
- SPOT peptide array binding signal intensity [9]: 52
- SPOT peptide array binding signal intensity [10]: 12
- SPOT peptide array binding signal intensity [11]: 1
- SPOT peptide array binding signal intensity [12]: 112
- SPOT peptide array binding signal intensity [13]: 286
- SPOT peptide array binding signal intensity [14]: 5.25
- SPOT peptide array binding signal intensity [15]: 1570
- SPOT peptide array binding signal intensity [16]: 36.2
- SPOT peptide array binding signal intensity [17]: 3
- SPOT peptide array binding signal intensity [18]: 80
- SPOT peptide array binding signal intensity [19]: ≤ 0
- SPOT peptide array binding signal intensity [20]: ≤ 0
- SPOT peptide array binding signal intensity [21]: 3.5
- SPOT peptide array binding signal intensity [22]: 154
- SPOT peptide array binding signal intensity [23]: ≤ 0
- SPOT peptide array binding signal intensity [24]: 25.3
- SPOT peptide array binding signal intensity [25]: 756
- SPOT peptide array binding signal intensity [26]: 358
- SPOT peptide array binding signal intensity [27]: 11.8
- SPOT peptide array binding signal intensity [28]: 419
- SPOT peptide array binding signal intensity [29]: 2.5
- SPOT peptide array binding signal intensity [30]: 127
- SPOT peptide array binding signal intensity [31]: ≤ 0
- SPOT peptide array binding signal intensity [32]: ≤ 0
- SPOT peptide array binding signal intensity [33]: 68.2
- SPOT peptide array binding signal intensity [34]: 12.2
- SPOT peptide array binding signal intensity [35]: 348
- SPOT peptide array binding signal intensity [36]: 640
- SPOT peptide array binding signal intensity [37]: 10.8
- SPOT peptide array binding signal intensity [38]: 30.5
- SPOT peptide array binding signal intensity [39]: 0.5
- SPOT peptide array binding signal intensity [40]: 298
- SPOT peptide array binding signal intensity [41]: 15
- SPOT peptide array binding signal intensity [42]: 22.5
- SPOT peptide array binding signal intensity [43]: ≤ 0
- SPOT peptide array binding signal intensity [44]: 26
